Test results published in PubChem BioAssay.
Activity calls are given as the source filed them.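 Rule for the calls: active = z-score of at least 1.8 in each of two replicates, scored against plate mean and spread of sample wells; inactive = the rest.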

Assay: viability rescue of complex I mutant cybrids, primary screen, cell-based, galactose medium, ATP luminescence (AID 1645843);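 note: positive z means more ATP and so rescue of galactose-driven cybrid death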
Conditions: complex I mutant cybrid cells, 72 h, active compounds read high

SMILES | z-score
CN1CCN(CC(C)(C)C)CC1CCO (centres undefined) | -0.57 (inactive)
Cc1c(C(F)(F)F)nc(-c2ccc(CN(C)Cc3ccccn3)cc2)[nH]c1=O | -0.485 (inactive)
O=c1cc(-c2ccccc2Cl)nc(-c2ccc(CN3CCC[C@@H](O)C3)cc2)[nH]1 | -0.605 (inactive)
Cc1c(C(F)(F)F)nc(-c2ccc(CN(C)C)cc2)[nH]c1=O | -0.555 (inactive)
Cc1ccc2c(C(=O)N3CCCCC3)cc(-c3cnn(C(C)C)c3)nc2c1 | -0.385 (inactive)
Cc1c(C(=O)N2CCSCC2)c(-c2ccccc2)nn1-c1ccccc1 | 1.96 (inactive)
Cn1nccc1NC(=O)Cn1ccc(-c2cnn(-c3ccccc3F)c2)n1 | -0.815 (inactive)
c1coc(-c2nc3c(cnn3Cc3cccs3)[nH]2)c1 | -0.74 (inactive)
CC(CCCC(C)(C)O)NC/C=C/c1ccc(F)cc1 (centres undefined) | -0.51 (inactive)
CCN(C(=O)c1cc(-c2cnc(C3CC3)nc2)nc2cc(C)ccc12)C(C)C | 1.41 (inactive)
c1ccc(Cn2ccnc2CNc2ncnc3nc[nH]c23)cc1 | -0.435 (inactive)
CC(C)CC1(CO)CCCN(C(=O)c2cccc(C#CC(C)(C)O)c2)C1 (centres undefined) | -0.79 (inactive)
CC(CCCC(C)(C)O)CCNCC1(c2ccccc2)CCOCC1 (centres undefined) | -0.5 (inactive)
COc1c(F)cc(C(=O)N2CCNC(=O)C2Cc2ccccc2)cc1F (centres undefined) | -0.455 (inactive)
Cc1cccc2c(C(=O)N(C)C(C)C)cc(-c3cnn(C(C)(C)C)c3)nc12 | 1.41 (inactive)
COc1ccccc1-c1noc(Cn2ncc3ccccc32)n1 | 1.12 (inactive)
O=C(C1CCCCCC1)N1CCC(n2cc(-c3ccccc3)nn2)CC1 | -0.495 (inactive)
Clc1cccn2c(-c3ccccc3OC3CCCC3)nnc12 | 0.365 (inactive)
Cc1cccc2c(C(=O)N3CCN(C)C(=O)C3C)cc(-c3cnc(N)nc3)nc12 (centres undefined) | 2.6 (inactive)
CN1CCN(Cc2cnc3ccccc3c2)CC1CCO (centres undefined) | 0 (inactive)
CCCn1cc(-c2ccnc(NCc3cn4cccc(C)c4n3)n2)c(C)n1 | -1.07 (inactive)
Cn1ccnc1-c1ccccc1C(=O)N1CCN(Cc2cccc(Cl)c2)CC1 | 0.665 (inactive)
CCCCn1nnnc1NC(=O)N1C2CCCCC1CCC2 | 0.915 (inactive)
COc1cccc2c(C)cc(N3CCC[C@H]3CO)nc12 | -0.095 (inactive)
